Compound activity deposited in PubChem by Broad Institute.
A selection: hits, their analogues and other compounds. The true share with any hit is near 1.8%.
F508del corr = CFTR F508del correction in bronchial cells. AID 720511. 350,000 tested, 0.36% active. activity (quench increase), % at 7.58 µM. CFBE cells, YFP halide quenching; stimulated with forskolin plus potentiator P3; % fluorescence drop versus neutral controls;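 active = mean added fluorescence quench of at least 8% versus neutral control, with both replicates also reaching 8%; inconclusive = only one of the mean or replicate conditions met; inactive = mean below 8% and not both replicates reaching 8%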;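 also: cells transiently co-express mutant CFTR-F508del with the halide-sensitive YFP; corrector assay measuring rescue of mutant channel to the surface after 24 h compound exposure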
LGR2 inh = inhibitors of bursicon-induced Drosophila LGR2 receptor cAMP signaling | inhibition, % at 9.99 µM | AID 720647 | HEK293 LGR2, CRE-luciferase, bursicon-stimulated, 4 h | 380,000 tested, 0.35% active;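 active = drop in luminescence signal, shown as inhibition above about 50% in the replicate tests, limit read from the data, passing the limit was not always enough; inconclusive = probably only some replicates passing the limit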;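 also: agonist challenge used bursicon conditioned medium at about half maximal strength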
PAX8 inh HTS = lowers PAX8-driven luciferase in RMG-I cells | RMG-I TPO-luciferase reporter, SteadyGlo, 24 h | inhibition, % at 12.6 µM | 360,000 tested, 1.2% active;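 active = mean replicate inhibition at least 60% with every replicate also reaching 60%; inconclusive = only one of the two criteria is met; inactive = mean below 60% and not all replicates reaching 60%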;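 also: luciferase light reporting Pax8 driven TPO promoter activity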
EWS-Fli block = EWS/Fli transcriptional activity inhibition. A673 NR0B1-luciferase reporter, viability-normalised. inhibition, % at 12.6 µM. 350,000 tested, 0.67% active. AID 651661;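 active = mean inhibition of at least 50% after viability correction, with every replicate also passing that limit; inconclusive = mean reaches 50% but only one of two replicates passes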;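 also: firefly luciferase signal divided by Alamar Blue viability fluorescence both relative to DMSO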
Of the large screens only hits and unclear results are named; the others gave an inactive call.

COc1ccc(-c2ccc(C3[C@@H]4CN(Cc5cccc(OC)c5)C[C@H]3N4)cc2)cc1 (some centres not stated)	none
C[C@@H]1CCCCO[C@H](CN(C)Cc2ccc(C(F)(F)F)cc2)[C@H](C)CN([C@@H](C)CO)C(=O)c2cc(NS(=O)(=O)c3cccs3)ccc2O1	PAX8 inh HTS 93
COc1cc(/C=C2\SC(=S)N(NC(=O)c3ccc(O)c(OC)c3)C2=O)ccc1O	none
COc1cc(C(c2sc3nc(C)nn3c2O)N2CCN(c3ccccc3)CC2)cc(OC)c1OC (configuration not stated)	F508del corr 8.5
O=C(NC(=S)Nc1cccc(S(=O)(=O)NC2=NCCC2)c1)c1cc(-c2ccco2)nc2ccccc12	EWS-Fli block 57.2
CC(=O)Nc1ccc(/C=N/Nc2nc3ccccc3[nH]2)cc1	none
C[C@@H]1CCCCO[C@H](CN(C)Cc2ccc(C(F)(F)F)cc2)[C@@H](C)CN([C@@H](C)CO)C(=O)c2cc(NC(=O)Nc3ccc4c(c3)OCO4)ccc2O1	PAX8 inh HTS 65.2
Cc1cccc(C)c1Nc1nnc(SCC(=O)c2ccc(Br)s2)s1	EWS-Fli block 75 (no result: F508del corr)
COC(=O)[C@]12CCCCC=C1N(Cc1cccc3ccccc13)C(=O)[C@H](CC(=O)NCc1ccccc1)C2	none
Cc1ccc(-c2noc(-c3cccs3)n2)cc1	LGR2 inh 70.3 (no result: PAX8 inh HTS)
O=C(COC(=O)c1c2c(nc3ccccc13)CCN(Cc1ccccc1)C2)Nc1c(F)cccc1F	PAX8 inh HTS 73.4 (no result: F508del corr, EWS-Fli block)
Cc1ccc(-c2ccc3c(c2)O[C@H](CN(C)Cc2ccncc2)[C@H](C)CN([C@@H](C)CO)S3(=O)=O)cc1	none (no result: PAX8 inh HTS)
CC[C@H](C)[C@@H]1NC(=O)[C@@H](CC(C)C)NC(=O)[C@H](C(C)C)NC(=O)[C@H]2CSSC[C@H](NC1=O)C(=O)N2	LGR2 inh 72.2, PAX8 inh HTS 115.9, EWS-Fli block 68.4
CN(C)CCOCCOc1ccccc1-c1ccccc1	none (no result: F508del corr, PAX8 inh HTS, EWS-Fli block)
CC(C)C(C(=O)Nc1ccc(S(N)(=O)=O)cc1)N1C(=O)c2ccccc2C1=O (configuration not stated)	none
CCOC(=O)C(=O)Nc1ccc(S(=O)(=O)Nc2nccc(C)n2)cc1	none
O=C1[C@H](Oc2ccccc2)[C@@H](c2ccccc2)N1c1ccncc1	LGR2 inh 65.9
CCCCn1c(CN2CCN(c3cccc(Cl)c3)CC2)nc2c1c(=O)[nH]c(=O)n2C	F508del corr 13.7, EWS-Fli block 58.3 (no result: PAX8 inh HTS)
C[C@@H]1CN([C@@H](C)CO)C(=O)c2cc(NC(=O)Cc3ccccc3)ccc2O[C@H]1CN(C)Cc1ccc2c(c1)OCO2	none (no result: EWS-Fli block)
O=C(C[C@@H]1CC[C@@H]2[C@H](COC[C@H](O)CN2Cc2ccc3c(c2)OCO3)O1)Nc1ccc(-c2ccccc2)cc1	PAX8 inh HTS 80
CCN1CCN(Cc2ccc(NC(=O)c3ccc(C)c(NC(=O)c4ccc5n[nH]nc5c4)c3)cc2C(F)(F)F)CC1	none
C=C1CC(COc2ccc3c(C)c(Cl)c(=O)oc3c2)(c2ccccc2)OC1=O (configuration not stated)	LGR2 inh 49, PAX8 inh HTS 100, EWS-Fli block inconclusive
COc1ccc(S(=O)(=O)Nc2ccc3c(c2)C(=O)N([C@@H](C)CO)C[C@@H](C)[C@@H](CN(C)Cc2ccc(C(=O)Nc4ccccc4N)cc2)O3)cc1	none (no result: PAX8 inh HTS)
CC(=O)O[C@H]1C(=O)[C@]2(C)[C@H]([C@H](OC(=O)c3ccccc3)[C@]3(O)C[C@H](OC(=O)[C@H](O)[C@@H](NC(=O)c4ccccc4)c4ccccc4)C(C)=C1C3(C)C)[C@]1(OC(C)=O)CO[C@@H]1C[C@@H]2O	F508del corr 10.2, EWS-Fli block 61.2
CC1=CC(=O)C(C(C)C)=C/C1=N/OS(=O)(=O)c1ccccc1	PAX8 inh HTS 94.3 (no result: LGR2 inh)
C[C@@H]1CN([C@H](C)CO)C(=O)c2cc(NC(=O)Nc3ccc(C(F)(F)F)cc3)ccc2O[C@@H](C)CCCCO[C@@H]1CN(C)Cc1ccc2c(c1)OCO2	PAX8 inh HTS 89.5
